High-throughput results: PubChem BioAssay, Broad Institute
Only a selection was taken, and hits are over-represented in it overall.
NOMO-1 viab = NOMO-1 AML cell viability reduction, primary screen, STK33 inhibitor project, CellTiter-Glo luminescence. NOMO-1 AML viability, 72 h. inhibition, % (no concentration beside the values). 7.5% of 37,000 active. AID 2330, 2010; in the data active = inhibition above about 80%; inconclusive = no clear call, values can overlap the other calls
U2OS ROS induce = ROS inducers in U2OS cancer cells, primary screen, cell-based, H2DCF-DA fluorescence; U2OS ROS induction; ROS induction (% of piperlongumine), % at 10 µM; 2% of 46,000 active; in the data active = ROS induction above about 79%, passing the limit was not always enough; inconclusive = no clear call, values can overlap the other calls
PD-1 reversal = activators reversing PD-1 mediated T-cell inhibition, primary screen, luminescence, primary human CD4 T cells, PD-L1 beads. CellTiter-Glo 96 h. activation, % (no concentration beside the values). 29,000 tested, under 10 active. AID 2316, 2010; call rule not given here
A number is an active result; – = inactive; ? = inconclusive; · = no result shown.

SMILES	NOMO-1 viab	U2OS ROS induce	PD-1 reversal
C=CCNC(=O)c1ccc2c(c1)N(Cc1cccc(Cl)c1)C(=O)c1ccccc1S2	·	–	·
Cc1cc(C(=O)Nc2cccc3c2O[C@@H](CN(C)Cc2ccc(C(=O)O)cc2)[C@@H](C)CN([C@@H](C)CO)C3=O)n(C)n1	–	–	–
CNC(=O)Cn1ncc2c3ccccc3n(Cc3ccccc3F)c2c1=O	·	–	·
COc1ccc(CN(C)C[C@H]2Oc3ccc(NC(=O)Nc4cccc5ccccc45)cc3C(=O)N([C@@H](C)CO)C[C@@H]2C)cc1	–	–	–
C[C@H](CO)N1C[C@H](C)[C@@H](CN(C)Cc2ccc(-c3ccccc3)cc2)Oc2ccc(NC(=O)Cc3ccccc3)cc2C1=O	–	274	–
C[C@H](CO)N1C[C@H](C)[C@@H](CN(C)S(=O)(=O)c2ccccc2)Oc2c(NC(=O)c3nc4ccccc4s3)cccc2C1=O	–	–	–
CN(C)C(=O)N1CCC(C(=O)NCCC2=CCCCC2)CC1	·	–	·
C[C@H]1CN([C@@H](C)CO)C(=O)c2cccc(NC(=O)Nc3ccc(F)cc3)c2O[C@@H]1CN(C)Cc1ccc(C(F)(F)F)cc1	–	–	–
COC(=O)COc1ccc(C2NC(=S)NC(C)=C2C(=O)OC)cc1 (centres undefined)	89	·	·
CCc1c(C)c(C#N)c2nc3ccccc3n2c1NCCC(C)C	·	157	·
C[C@@H]1CN([C@H](C)CO)C(=O)c2cccc(NC(=O)Nc3ccc(C(F)(F)F)cc3)c2O[C@@H]1CN(C)Cc1ccccc1	–	–	–
C[C@@H]1CN([C@H](C)CO)C(=O)Cc2cc(NS(=O)(=O)c3ccc(Cl)cc3)ccc2O[C@H]1CN(C)Cc1ccc(-c2ccccc2)cc1	–	–	–
COC(=O)c1c(C)cc2c(c(C)c1=O)OC1(C2)C(C)CCC2C(C)(C)OC(=O)C=CC21C (centres undefined)	107	–	–
Oc1c(C(Nc2cccnc2)c2ccccc2F)ccc2cccnc12 (centres undefined)	116	·	·
C[C@H](CO)N1C[C@H](C)[C@H](CN(C)S(=O)(=O)c2ccc(Cl)cc2)Oc2c(NC(=O)NC3CCCCC3)cccc2C1=O	120	97	–
Cc1oc(C(C)(C)C)cc1C(=O)NCc1ccc(C(=O)O)o1	·	–	·
CC1=CC(C)(C)N(C(=O)/C=C/c2ccccc2)c2ccc(C)cc21	·	–	·
C[C@@H]1CN([C@H](C)CO)C(=O)c2cc(NC(=O)C3CCCCC3)ccc2O[C@H]1CN(C)Cc1ccc(Oc2ccccc2)cc1	–	–	–
COC(=O)c1c(C)nn(-c2ccccc2)c1-n1c(C)ccc1C	·	–	·
CO[C@@H]1CC(OC2CCC3(C)C(CCC45CCC(C6=CC(=O)OC6)C(C)(CCC43)C5=O)C2)O[C@H](C)[C@@H]1O[C@@H]1O[C@H](CO[C@@H]2O[C@H](CO)[C@@H](O)[C@H](O)[C@H]2O)[C@@H](O)[C@H](O)[C@H]1O (some centres undefined)	118.9	–	–
